Where a name gives a salt, the structure may show the parent alone. ± gives the standard deviation of the averaged measurements.

For this assay, the system named is Danio rerio Tg(wt1b:EGFP) embryo, pronephros. The experiment in a line: glomerular width (mean of left and right), fold change vs DMSO control; higher = wider glomerulus. Particulars: 25 µM; exposure: 24-48 hpf. The essentials: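 Dechorionated Tg(wt1b:EGFP) zebrafish embryos were treated with 25 μM compound in 0.5% DMSO, in HEPES-buffered E3 with 0.003% PTU, from 24 to 48 hpf at 28.5°C. On maximum projections of dorsal pronephros images, 16 hand-placed reference points in Fiji gave distances and angles, and values more than 2 SD from the feature mean were left out. Results are fold changes over the mean of same-day DMSO-treated embryos.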
Regarding `CCN(CC)C(C)C(=O)c1ccccc1` (stereo not drawn) [Amfepramone hydrochloride], the glomerular width turned out to be 0.97173 ± 0.00026.

In the case of `Fc1ccc(C(OCCN2CCN(CCCc3ccccc3)CC2)c2ccc(F)cc2)cc1`, the glomerular width came to 0.737 ± 0.028.

Take `CC(=O)OCC(=O)[C@H]1CC[C@H]2[C@@H]3CC[C@H]4C[C@H](O)CC[C@]4(C)[C@H]3C(=O)C[C@]12C` [Alfadolone acetate]: the glomerular width came to 0.942 ± 0.057.

The molecule `NC(=O)C[S+]([O-])C(c1ccccc1)c1ccccc1` (stereo not drawn) [Modafinil] came in with a glomerular width of 1.09 ± 0.073.

The molecule `NC(=O)OCCCc1ccccc1` [Phenprobamate] yielded a glomerular width of 1.03 ± 0.022.

In turn, `CC(Cc1ccccc1)NCCC(c1ccccc1)c1ccccc1` (stereo not drawn) [Prenylamine lactate] gave a glomerular width of 1.07 ± 0.071.

Consider `CNC(C)(C)Cc1ccccc1` [Mephentermine hemisulfate], for which the glomerular width is 1.08 ± 0.036.

`CC(=O)[C@H]1CC[C@H]2[C@@H]3CC[C@H]4C[C@H](O)CC[C@]4(C)[C@H]3C(=O)C[C@]12C` [Alfaxalone] had a glomerular width of 0.957 ± 0.0043.

As to `CN1[C@@H]2CC[C@H]1C[C@@H](OC(=O)[C@H](CO)c1ccccc1)C2` [Hyoscyamine (L)], the glomerular width came out at 1.06 ± 0.03.

In turn, `C[C@]12CC[C@@H](O)C[C@@H]1CC[C@@H]1[C@@H]2CC[C@]2(C)C(=O)CC[C@@H]12` [Androsterone] showed a glomerular width of 0.991 ± 0.038.

As for `OC(c1ccccc1)(c1ccccc1)C1CCNCC1` [Azacyclonol], the glomerular width is 0.9558 ± 0.0054.

`O=C(CCCN1CCC(n2c(=O)[nH]c3ccccc32)CC1)c1ccc(F)cc1` [Benperidol] yielded a glomerular width of 0.951 ± 0.034.

`O=[N+]([O-])O[C@@H]1CO[C@H]2[C@@H]1OC[C@@H]2O` [Isosorbide mononitrate] showed a glomerular width of 1.04 ± 0.019.

These data come from the supplement of paper PMC7366291.
